Each structure is given as a SMILES string. Records with an inconclusive call do not appear. Active and inactive are the calls of the source. How the source made its calls: active means hit-call score of the fitted dose curve at least 0.9, where 1 is the maximum; inconclusive means response in the unintended direction; inactive means score below 0.9.

Chain of human Monoamine Oxidase A (MAO-A), MAOA (gene 4128) (P21397 whole entry, looked up): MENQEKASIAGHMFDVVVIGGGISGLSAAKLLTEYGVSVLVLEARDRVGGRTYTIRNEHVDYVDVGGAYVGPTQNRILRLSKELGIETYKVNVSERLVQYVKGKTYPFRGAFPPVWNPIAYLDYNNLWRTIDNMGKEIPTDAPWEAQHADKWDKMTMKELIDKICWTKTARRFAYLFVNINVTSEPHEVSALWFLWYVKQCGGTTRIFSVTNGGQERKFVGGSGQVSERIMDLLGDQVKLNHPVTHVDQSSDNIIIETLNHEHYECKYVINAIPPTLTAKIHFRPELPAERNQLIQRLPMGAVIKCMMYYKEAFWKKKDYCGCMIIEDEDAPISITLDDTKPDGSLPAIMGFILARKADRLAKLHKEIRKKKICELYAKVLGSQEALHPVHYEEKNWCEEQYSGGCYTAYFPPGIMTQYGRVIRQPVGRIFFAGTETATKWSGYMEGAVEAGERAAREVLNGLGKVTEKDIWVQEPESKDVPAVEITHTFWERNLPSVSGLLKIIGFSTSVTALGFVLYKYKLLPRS

The test has as its target human Monoamine Oxidase A (MAO-A), MAOA (gene 4128) (UniProt P21397). The test is described as follows: ERF_FR_ENZ_hMAOA: Eurofins (ERF) Enzymatic LeadHunter Assay for human Monoamine Oxidase A (MAO-A). On the procedure:
ERF_FR_ENZ_hMAOA is a biochemical, single-readout assay that uses extracted gene-proteins in a cell-free assay. Measurements were taken 0.33 hour after chemical dosing in a 96-well plate. See Monoamine Oxidase A (MAO-A) Human Enzymatic Assay, Cerep.ERF_FR_ENZ_hMAOA is an assay component calculated from the ERF_FR_ENZ_hMAOA assay. It is designed to measure enzyme activity using a type of enzyme reporter as detected by fluorescence intensity with spectrophotometry technology.Data from the assay component ERF_FR_ENZ_hMAOA was analyzed at the assay endpoint, ERF_FR_ENZ_hMAOA, in the positive analysis fitting direction relative to DMSO as the negative control and baseline of activity. Using a type of enzyme reporter, loss-of-signal activity can be used to understand changes in enzymatic activity as they relate to gene MAOA. To generalize the intended target to other relatable targets, this assay endpoint is annotated to the […] intended target family, where the subfamily is monoamine oxidase.
Human cells are incubated for 45 minutes at room temprature with Kynuramine, diHCl at 350 uM as sunstrate. Test Sample Requirements: Minimum for 1) Screen: 60 ul of 10 mM stock -OR- 1 mg (pre-weighed) for 10 uM final testing. 2) Dose Response: 90 ul of 10 mM stock -OR- 1 mg (pre-weighed) for a top concentration at 10 uM.
Regarding `COc1cc(/C=C/C(=O)CC(=O)/C=C/c2ccc(O)c(OC)c2)ccc1O`, the call was inactive.

As to `COc1cc(CCC(=O)CC(=O)CCc2ccc(O)c(OC)c2)ccc1O`, the result was inactive.
